These results are taken from the supplement of paper PMC13380429.

The subject of experiment [1] is Vero E6 infected with SARS-CoV-2. The experiment can be described thus: morphology score (similarity to uninfected cells); higher = more like uninfected cells. The conditions noted are these: 24 h.
For experiment [2] the test system is unchanged. The experiment can be described thus: SARS-CoV-2 infection rate relative to infected DMSO; higher = more infection, active = 60 or less. As to conditions: 24 h.

Consider `CN1CCN(CCc2ccc(Cl)c(Cl)c2)CC1` (10 µM), for which the morphology score in experiment [1] stood at 0.156. Besides, in experiment [2], the SARS-CoV-2 infection rate was 94% (inactive).
For `CC(C)NCC(O)c1ccc2ccccc2c1` (stereo unspecified) [pronethalol] (10 µM) the same measures were -0.0652 and 104% (inactive).
For `O=C(O)CCC/C=C\C[C@@H]1[C@@H](/C=C/[C@@H](O)COc2cccc(Cl)c2)[C@H](O)C[C@@H]1O` (racemic) [cloprostenol-(+/-)] (10 µM) the same measures were -0.0265 and 110% (inactive).
Consider `N#CCCCSC(=N)N` [kevetrin] (10 µM), for which the morphology score in experiment [1] stood at 0.195. Besides, the SARS-CoV-2 infection rate in experiment [2] was 92% (inactive).
For `O=C(O)c1cc(O)c2c3nc4ccccc4oc-3cc(=O)c2n1` [pirenoxine] (10 µM) the same measures were 0.0951 and 102% (inactive).
`Oc1ccc(C2CNCCc3c2cc(O)c(O)c3Cl)cc1` (stereo unspecified) [fenoldopam] (10 µM) gave a morphology score in experiment [1] of 0.226. For the same compound, in experiment [2], the SARS-CoV-2 infection rate is 95% (inactive).
On the same counts, the results for `C#C[C@]1(O)CC[C@H]2[C@@H]3CCC4=CC(=O)CC[C@]4(C)[C@H]3CC[C@@]21C` [ethisterone] (10 µM) are -0.0671 and 107% (inactive).
For `CCN(CC)CCOc1ccc(/C(=C(\Cl)c2ccccc2)c2ccccc2)cc1` [clomifene] (0.833333 µM) the same measures were 0.172 and 96.5% (inactive).
On the same counts, the results for `C=CC(=O)Nc1cccc(Nc2nc(Nc3ccc(Oc4ccnc(C(=O)NC)c4)cc3)ncc2F)c1` (0.833333 µM) are 0.147 and 110% (inactive).
As to `Clc1ccccc1CN1CCc2sccc2C1` [ticlopidine] (10 µM), in experiment [1], the morphology score amounted to 0.199. In experiment [2], the SARS-CoV-2 infection rate is 92.5% (inactive).
On the same counts, the results for `N=C(N)NCCCC[C@@H]1NC(=O)CCSSC[C@@H](C(N)=O)NC(=O)[C@@H]2CCCN2C(=O)[C@H](Cc2c[nH]c3ccccc23)NC(=O)[C@H](CC(=O)O)NC(=O)CNC1=O` [eptifibatide] (10 µM) are -0.125 and 118% (inactive).
On the same counts, the results for `Cc1cc(=O)oc2c(C=O)c(O)ccc12` (10 µM) are 0.206 and 106% (inactive).
On the same counts, the results for `C/C=C(/C)C(=O)O[C@H]1[C@H](OC(C)=O)[C@@]2(CO)C(CC1(C)C)C1=CCC3[C@@]4(C)CCC(O[C@@H]5O[C@H](C(=O)O)[C@@H](O[C@@H]6O[C@H](CO)[C@@H](O)[C@H](O)[C@H]6O)[C@H](O)[C@H]5O[C@@H]5O[C@H](CO)[C@@H](O)[C@H](O)[C@H]5O)[C@](C)(CO)C4CC[C@@]3(C)[C@]1(C)C[C@H]2O.C/C=C(\C)C(=O)O[C@H]1[C@H](OC(C)=O)[C@@]2(CO)C(CC1(C)C)C1=CCC3[C@@]4(C)CCC(O[C@@H]5O[C@H](C(=O)O)[C@@H](O[C@@H]6O[C@H](CO)[C@@H](O)[C@H](O)[C@H]6O)[C@H](O)[C@H]5O[C@@H]5O[C@H](CO)[C@@H](O)[C@H](O)[C@H]5O)[C@](C)(CO)C4CC[C@@]3(C)[C@]1(C)C[C@H]2O` (stereo partly specified) [escin] (0.833333 µM) are -0.0809 and 118% (inactive).
With `CC(C)(C)c1ccc(C(O)CCCN2CCC(C(O)(c3ccccc3)c3ccccc3)CC2)cc1` (stereo unspecified) [terfenadine] (10 µM), in experiment [1], the morphology score is 0.133. Further, the SARS-CoV-2 infection rate in experiment [2] was 96% (inactive).
In turn, `CCCCCCCCOc1ccccc1C(=O)Nc1ccc(C(=O)OCC[N+](C)(CC)CC)cc1` [otilonium] (10 µM) returned a morphology score in experiment [1] of 0.299. For the same compound, the SARS-CoV-2 infection rate in experiment [2] was 101% (inactive).
For `CC(CC(C(N)=O)(c1ccccc1)c1ccccc1)N(C)C` (stereo unspecified) [aminopentamide] (10 µM) the same measures were 0.0885 and 104% (inactive).
On the same counts, the results for `COc1cc(N2CCC(N3CCN(C)CC3)CC2)ccc1Nc1ncnc(Nc2ccccc2S(=O)(=O)C(C)C)n1` (0.833333 µM) are -0.0307 and 71% (inactive).
For `CC(O)(CS(=O)(=O)c1ccc(F)cc1)C(=O)Nc1ccc(C#N)c(C(F)(F)F)c1` (stereo unspecified) [bicalutamide] (10 µM) the same measures were -0.00454 and 114% (inactive).
Compound `NS(=O)(=O)c1cc(C(=O)O)cc(N2CCCC2)c1Oc1ccccc1` [piretanide] (10 µM) returned a morphology score in experiment [1] of 0.0293. In addition, the SARS-CoV-2 infection rate in experiment [2] was 110% (inactive).
On the same counts, the results for `O=C1Nc2ccc(Cl)cc2[C@@](C#CC2CC2)(C(F)(F)F)O1` [efavirenz] (10 µM) are 0.0664 and 108% (inactive).
On the same counts, the results for `O=C1C2CC=CCC2C(=O)N1SC(Cl)(Cl)Cl` (stereo unspecified) [captan] (10 µM) are 0.232 and 93% (inactive).
For `CCOc1cn(-c2ccc(F)cc2C)nc1C(=O)Nc1ccc(Oc2ccnc3cc(OC)c(OC)cc23)c(F)c1` (10 µM) the same measures were 0.685 and 110% (inactive).
In turn, `O=[N+]([O-])c1nccn1CC(O)CN1CCCCC1` (stereo unspecified) [pimonidazole] (10 µM) displayed a morphology score in experiment [1] of 0.0622. In experiment [2], the SARS-CoV-2 infection rate was 108% (inactive).
On the same counts, the results for `CCCCN(CCCC)CC(O)c1cc(Cl)cc2c1-c1ccc(Cl)cc1/C2=C/c1ccc(Cl)cc1` (stereo unspecified) [lumefantrine] (10 µM) are 0.15 and 91.5% (inactive).
For `C=CC(=O)c1ccc2ccccc2c1` [JAK3-inhibitor-V] (10 µM) the same measures were 0.0151 and 102% (inactive).
For `CC(=O)Nc1c(I)cc(I)c(C(=O)O)c1I` [acetriazoic-acid] (10 µM) the same measures were 0.138 and 112% (inactive).
The compound `C/C=C(/C(=C/C)c1ccc(O)cc1)c1ccc(O)cc1` [dienestrol] (10 µM) registered a morphology score in experiment [1] of -0.0419. In experiment [2], the SARS-CoV-2 infection rate was 96% (inactive).
The compound `CC1(COc2ccc3c(c2)ncn3-c2ccc3cccc(N4CCC(N)CC4)c3n2)COC1` [crenolanib] (0.833333 µM) came in with a morphology score in experiment [1] of -0.0592. In addition, the SARS-CoV-2 infection rate in experiment [2] was 99.5% (inactive).
On the same counts, the results for `CCOC(=O)c1ncc2[nH]c3ccc(OCc4ccccc4)cc3c2c1COC` (10 µM) are -0.0675 and 97.5% (inactive).
`c1ccc(C2CN3CCSC3=N2)cc1` (stereo unspecified) [tetramisole] (10 µM) showed a morphology score in experiment [1] of 0.191. Also, the SARS-CoV-2 infection rate in experiment [2] is 104% (inactive).
On the same counts, the results for `c1ccc(Cn2c(N3CCNCC3)nc3ccccc32)cc1` [lerisetron] (10 µM) are 0.0474 and 100% (inactive).
In turn, `CN(C)C(=S)SC(=S)N(C)C` [tetramethylthiuram-monosulfide] (10 µM) registered a morphology score in experiment [1] of -0.225. In experiment [2], the SARS-CoV-2 infection rate is 116% (inactive).
For `COc1ccc(CCNCC(O)COc2cccc(C)c2)cc1OC` (stereo unspecified) [bevantolol] (10 µM) the same measures were -0.027 and 110% (inactive).
For `Cc1ccc(/C=N/NC(=O)c2ccccc2Oc2ccccc2)o1` (10 µM) the same measures were 0.268 and 82.5% (inactive).
For `CCCN(CCC)C(=O)C(CCC(=O)O)NC(=O)c1ccccc1` (stereo unspecified) [proglumide] (10 µM) the same measures were 0.0817 and 107% (inactive).
As to `CCCn1c(=O)[nH]c2nc(-c3ccc(S(=O)(=O)O)cc3)[nH]c2c1=O` (10 µM), the morphology score in experiment [1] was 0.179. For the same compound, in experiment [2], the SARS-CoV-2 infection rate was 105% (inactive).
For `NC(=O)N1C(=O)/C(=C(\O)c2cccs2)c2cc(Cl)ccc21` [tenidap] (10 µM) the same measures were 0.0356 and 91% (inactive).
`O=C(NC(NC(=S)Nc1ccc(F)c([N+](=O)[O-])c1)C(Cl)(Cl)Cl)C(c1ccccc1)c1ccccc1` (stereo unspecified) (0.833333 µM): the morphology score in experiment [1] was found to be 0.0472. The SARS-CoV-2 infection rate in experiment [2] was 104% (inactive).
For `OCc1c[nH]c2ccccc12` [indole-3-carbinol] (10 µM) the same measures were 0.0621 and 94.5% (inactive).
In turn, `CC1(C)CCC(C)(C)c2cc(Cn3cccn3)c(/C=C/c3ccc(C(=O)O)cc3)cc21` [palovarotene] (10 µM) yielded a morphology score in experiment [1] of -0.127. The SARS-CoV-2 infection rate in experiment [2] was 108% (inactive).
With `CCOC(=O)CCC(=O)O[C@H]1[C@H](O[C@@H]2[C@@H](C)[C@H](O[C@H]3C[C@@](C)(OC)[C@@H](O)[C@H](C)O3)[C@@H](C)C(=O)O[C@H](CC)[C@@](C)(O)[C@H](O)[C@@H](C)C(=O)[C@H](C)C[C@@]2(C)O)O[C@H](C)C[C@@H]1N(C)C` [erythromycin-ethylsuccinate] (10 µM), the morphology score in experiment [1] is -0.215. Besides, in experiment [2], the SARS-CoV-2 infection rate was 118% (inactive).
`NC(=O)OCC(COC(N)=O)c1ccccc1` [felbamate] (10 µM): the morphology score in experiment [1] is -0.0125. The SARS-CoV-2 infection rate in experiment [2] was 99% (inactive).
Regarding `COc1ccccc1OCC(O)COC(N)=O` (stereo unspecified) [methocarbamol] (10 µM), the morphology score in experiment [1] was found to be 0.0924. For the same compound, in experiment [2], the SARS-CoV-2 infection rate is 100% (inactive).
